Data as given in PubChem BioAssay (NCATS).
Inconclusive results are not listed. A call without a number means that no potency is given here. Calls of active or inactive are those of the source. Unless noted, calls follow the shape of the dose curve; as a rule, active = well fitted curve in the direction sought with a large enough effect; inconclusive = small, poorly fitted or top-dose-only effect, or another doubt; inactive = no such curve, though single readings can be large; an effect the other way counts as inactive or inconclusive.

Legend:
[1] = qHTS for differential inhibitors of proliferation of Plasmodium falciparum line HB3 (AID 1886); conditions: Potency: Plasmodium falciparum HB3 proliferation inhibition;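 also: parasites grown with compound for 72 h before SYBR Green readout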; also: potency is read from the fitted curve at half-maximal effect
[2] = target: ATP-dependent DNA helicase Q1 (Homo sapiens) (UniProt P46063); test: qHTS Validation Assay for Inhibitors of RecQ-Like Dna Helicase 1 (RECQ1) (AID 2353); also: potency is read from the fitted curve at half-maximal effect
Sequence of ATP-dependent DNA helicase Q1 (Homo sapiens) (P46063 whole entry, looked up): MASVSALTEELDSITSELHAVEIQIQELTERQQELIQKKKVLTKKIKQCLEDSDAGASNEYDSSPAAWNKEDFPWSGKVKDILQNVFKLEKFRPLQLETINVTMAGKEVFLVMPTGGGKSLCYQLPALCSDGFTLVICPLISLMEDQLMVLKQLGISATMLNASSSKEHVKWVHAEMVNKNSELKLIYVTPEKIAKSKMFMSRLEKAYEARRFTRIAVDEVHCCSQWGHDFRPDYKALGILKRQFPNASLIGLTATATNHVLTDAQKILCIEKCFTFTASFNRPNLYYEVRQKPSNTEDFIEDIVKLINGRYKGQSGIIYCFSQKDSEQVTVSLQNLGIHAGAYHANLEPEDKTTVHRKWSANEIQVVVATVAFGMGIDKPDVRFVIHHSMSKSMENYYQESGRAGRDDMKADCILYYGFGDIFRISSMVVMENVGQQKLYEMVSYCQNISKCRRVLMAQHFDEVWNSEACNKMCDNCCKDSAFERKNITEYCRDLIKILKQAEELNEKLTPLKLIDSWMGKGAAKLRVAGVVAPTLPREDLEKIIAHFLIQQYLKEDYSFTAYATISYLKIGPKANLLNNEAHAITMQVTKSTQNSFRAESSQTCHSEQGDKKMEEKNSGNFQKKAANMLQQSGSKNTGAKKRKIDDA
Outline: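 RECQ1T1 50 nM; forked duplex (20 bp + 30-nt ss tails) 200 nM, ATP 2 mM final; pH 8.0, 2 mM MgCl2, 2.5 ug/ml poly(dI-dC); 15 min compound preincubation; discontinuous kinetic read over 2 h at RT.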

[3] = target: RecQ-like DNA helicase BLM (Homo sapiens) (UniProt P54132); test: qHTS Validation Assay for Inhibitors of Bloom's syndrome helicase (BLM) (AID 2364); also: potency is read from the fitted curve at half-maximal effect
Outline: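 Forked 20-bp duplex substrate (200 nM, TAMRA/BHQ-2) plus 2 mM ATP added after 15 min compound preincubation with 50 nM enzyme, pH 8.0, poly(dI-dC) 2.5 ug/ml. Strand separation followed by fluorescence (525/598 nm) over 2 h, normalized to enzyme-free and DMSO controls.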

[4] = High Content Imaging Cell-Based qHTS for Inhibitors of the mTORC1 Signaling Pathway in MEF (Tsc2-/-, p53-/-) Cells (AID 2666);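 also: percent of cells scored positive for phospho-rpS6 Ser235/236 immunostaining by imaging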
Outline: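 Tsc2-/-, p53-/- MEFs (empty-vector stable) grown in DMEM + 10% FBS were exposed to compounds for 24 hrs at 37 degree Celsius, fixed, and stained with Alexa-488 anti-phospho-rpS6 Ser235/236 plus Hoechst. Imaging gave the percentage of positive cells per well.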

[5] = target: Ubiquitin carboxyl-terminal hydrolase 2 (Homo sapiens) (UniProt O75604); test: qHTS Validation Assay for Inhibitors of Ubiquitin-specific Protease USP2a Using CHOP2 as the Reporter (AID 463106); also: potency is read from the fitted curve at half-maximal effect
Sequence of Ubiquitin carboxyl-terminal hydrolase 2 (Homo sapiens) (O75604 whole entry, looked up): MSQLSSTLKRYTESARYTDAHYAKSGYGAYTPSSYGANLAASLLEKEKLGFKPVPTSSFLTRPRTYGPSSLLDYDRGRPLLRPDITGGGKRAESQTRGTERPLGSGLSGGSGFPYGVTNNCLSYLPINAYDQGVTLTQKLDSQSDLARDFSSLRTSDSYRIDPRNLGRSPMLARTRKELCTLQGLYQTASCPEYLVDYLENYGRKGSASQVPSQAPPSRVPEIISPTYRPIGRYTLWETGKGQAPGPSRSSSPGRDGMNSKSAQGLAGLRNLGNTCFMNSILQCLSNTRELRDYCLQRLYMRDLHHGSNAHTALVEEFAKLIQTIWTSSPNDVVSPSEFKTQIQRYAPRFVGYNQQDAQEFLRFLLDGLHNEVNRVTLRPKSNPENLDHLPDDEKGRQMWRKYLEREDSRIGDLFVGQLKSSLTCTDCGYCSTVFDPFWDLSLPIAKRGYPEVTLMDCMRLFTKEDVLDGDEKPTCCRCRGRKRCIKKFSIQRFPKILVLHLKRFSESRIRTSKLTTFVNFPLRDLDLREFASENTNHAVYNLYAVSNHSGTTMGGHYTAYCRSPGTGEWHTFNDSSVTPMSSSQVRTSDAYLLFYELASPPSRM
Outline: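 Readout was coupled fluorescence (Ex 485/Em 531 nm), read 60 min after adding 25 nM final Ub-CHOP2 and 25 nM reporter substrate. Beforehand, 10 nM final USP2 core had 30 min at RT with compound in pH 8.0 buffer. Curves were fitted after normalization to NEM and flagged for artifacts using time-zero reads.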

[6] = target: DNA polymerase III PolC-type (Bacillus subtilis (strain 168)) (UniProt P13267); test: qHTS Validation Assay for the Inhibitors of DNA Replication in Gram-Positive Bacteria (AID 485295); also: potency is read from the fitted curve at half-maximal effect
Sequence of DNA polymerase III PolC-type (Bacillus subtilis (strain 168)) (P13267 whole entry, looked up): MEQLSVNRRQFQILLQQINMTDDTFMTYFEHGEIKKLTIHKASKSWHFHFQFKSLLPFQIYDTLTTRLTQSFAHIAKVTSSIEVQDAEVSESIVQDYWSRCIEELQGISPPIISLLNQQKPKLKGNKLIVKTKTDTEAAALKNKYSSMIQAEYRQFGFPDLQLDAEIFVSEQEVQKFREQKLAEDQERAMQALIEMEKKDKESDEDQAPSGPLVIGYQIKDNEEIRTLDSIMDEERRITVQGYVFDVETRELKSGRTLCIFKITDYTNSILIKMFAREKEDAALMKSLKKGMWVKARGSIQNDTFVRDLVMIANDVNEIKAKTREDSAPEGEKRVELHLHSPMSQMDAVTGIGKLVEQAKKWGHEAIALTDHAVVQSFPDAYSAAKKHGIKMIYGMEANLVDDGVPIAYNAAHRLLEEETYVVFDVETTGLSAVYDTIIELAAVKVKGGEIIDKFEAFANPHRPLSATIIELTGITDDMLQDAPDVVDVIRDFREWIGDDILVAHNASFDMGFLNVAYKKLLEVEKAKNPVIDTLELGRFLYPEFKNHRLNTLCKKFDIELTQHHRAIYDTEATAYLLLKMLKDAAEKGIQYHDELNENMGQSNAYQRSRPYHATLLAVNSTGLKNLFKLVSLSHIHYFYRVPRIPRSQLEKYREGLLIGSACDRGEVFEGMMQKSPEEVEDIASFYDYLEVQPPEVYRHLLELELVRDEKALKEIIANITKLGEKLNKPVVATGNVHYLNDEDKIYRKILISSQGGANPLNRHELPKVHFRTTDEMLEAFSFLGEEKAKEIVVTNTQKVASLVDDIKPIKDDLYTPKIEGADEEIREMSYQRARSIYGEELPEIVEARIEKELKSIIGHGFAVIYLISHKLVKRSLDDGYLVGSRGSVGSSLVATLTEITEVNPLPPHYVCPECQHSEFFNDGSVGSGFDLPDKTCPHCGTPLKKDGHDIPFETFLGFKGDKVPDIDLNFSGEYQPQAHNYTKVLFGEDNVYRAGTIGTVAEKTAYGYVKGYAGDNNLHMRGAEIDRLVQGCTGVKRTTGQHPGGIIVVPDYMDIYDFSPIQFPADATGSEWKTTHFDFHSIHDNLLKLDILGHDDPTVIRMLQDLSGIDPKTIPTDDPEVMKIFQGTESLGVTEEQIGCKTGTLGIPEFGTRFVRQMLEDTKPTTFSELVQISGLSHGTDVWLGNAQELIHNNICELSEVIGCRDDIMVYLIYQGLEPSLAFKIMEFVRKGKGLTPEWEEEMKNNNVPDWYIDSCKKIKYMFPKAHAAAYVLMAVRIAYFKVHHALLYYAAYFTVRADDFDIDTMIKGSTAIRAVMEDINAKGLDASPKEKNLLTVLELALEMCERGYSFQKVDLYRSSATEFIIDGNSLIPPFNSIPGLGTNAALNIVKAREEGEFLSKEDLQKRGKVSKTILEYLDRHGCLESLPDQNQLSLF
Outline: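 Primed replication of single-stranded M13Gori by a four-protein B. subtilis holoenzyme is measured at room temperature. Double-stranded product is quantified by PicoGreen fluorescence after an EDTA stop; inhibition is scaled between DMSO and EDTA controls.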

[7] = target: Tumor susceptibility gene 101 protein (Homo sapiens) (UniProt Q99816); test: qHTS Validation Assay for Iinhibitors of HIV-1 Budding by Blocking the Interaction of PTAP/TSG101 (AID 485342; calls by dose curve)
Sequence of Tumor susceptibility gene 101 protein (Homo sapiens) (Q99816 whole entry, looked up, the tested form may be a part): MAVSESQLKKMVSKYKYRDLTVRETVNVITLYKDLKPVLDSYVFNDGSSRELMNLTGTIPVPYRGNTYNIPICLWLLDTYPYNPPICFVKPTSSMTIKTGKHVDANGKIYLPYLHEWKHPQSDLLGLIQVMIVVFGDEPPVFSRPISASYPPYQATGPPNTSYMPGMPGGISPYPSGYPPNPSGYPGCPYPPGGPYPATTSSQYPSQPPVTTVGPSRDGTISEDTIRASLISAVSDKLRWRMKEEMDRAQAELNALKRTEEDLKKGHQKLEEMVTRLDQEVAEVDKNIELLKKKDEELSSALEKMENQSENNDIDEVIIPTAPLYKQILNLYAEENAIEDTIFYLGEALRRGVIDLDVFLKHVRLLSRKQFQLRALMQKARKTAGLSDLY
Outline: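 Fluorescence anisotropy measured PTAP-Tsg101 interaction. Final concentrations were 10 uM protein domain and 50 nM labeled peptide, equilibrated 20 min at room temperature.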

[8] = target: Beta-2 adrenergic receptor (Homo sapiens) (UniProt P07550); test: qHTS validation assay of beta-arrestin-biased ligands of beta2-adrenergic receptor (AID 485366)
Sequence of Beta-2 adrenergic receptor (Homo sapiens) (P07550 whole entry, looked up): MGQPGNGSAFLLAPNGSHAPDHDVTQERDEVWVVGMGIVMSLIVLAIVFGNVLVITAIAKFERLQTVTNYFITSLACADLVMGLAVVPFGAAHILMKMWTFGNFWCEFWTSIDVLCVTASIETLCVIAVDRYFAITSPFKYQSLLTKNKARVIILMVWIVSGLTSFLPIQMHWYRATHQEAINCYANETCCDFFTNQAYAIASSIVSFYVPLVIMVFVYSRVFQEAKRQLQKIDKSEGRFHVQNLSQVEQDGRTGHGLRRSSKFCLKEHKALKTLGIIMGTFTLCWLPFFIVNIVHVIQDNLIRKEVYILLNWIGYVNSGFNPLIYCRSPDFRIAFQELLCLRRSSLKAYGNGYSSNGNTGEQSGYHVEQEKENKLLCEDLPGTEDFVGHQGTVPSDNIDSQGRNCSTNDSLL
Outline: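 Compound series up to 46 microM applied to beta2-AR/beta-arrestin Tango cells, 18 hr, 37 degrees C, 5% CO2. Read-out: tTA-driven luciferase luminescence, converted to %Activity; concentration-response curves assigned curve classes.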

[9] = Quantitative high throughput screen for delayed death inhibitors of the malarial parasite plastid, 96 hour incubation (AID 488745); also: nearly all actives have a fitted effect of over 70% in size; also: potency is read from the fitted curve at half-maximal effect
Outline: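 Readout is firefly luciferase luminescence from an integrated reporter in P. falciparum; lower signal marks inhibited growth. Cultures at 2% hematocrit and 0.1% parasitemia were treated with compound across two generations (96 h, 37 C, 5% CO2).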

[10] = Cytometric Cell-Based qHTS for Inhibitors of the mTORC1 Signaling Pathway in MEF (Tsc2-/-, p53-/-) Cells (AID 2660);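 also: Tsc2 and p53 null MEFs carrying empty vector with compound for 24 h; percent of cells above a phospho-rpS6 to PI ratio cutoff in each well; series mostly up to about 38 µM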
Outline: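 Cells are plated, treated with compound for 24 hrs at 37 degree Celsius, then fixed, blocked and immunostained for phospho-rpS6 Ser235/236. Propidium iodide counterstain follows. Per-well % positive cells is derived from the PI-normalized phospho-S6 signal.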

[11] = High Content Imaging Cell-Based qHTS for Inhibitors of the mTORC1 Signaling Pathway in MEF Cells (AID 2667);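 also: Tsc2-/- p53-/- MEFs stably re-expressing wild-type Tsc2 exposed 24 h; series mostly up to about 38 µM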
Outline: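 Tsc2-/-, p53-/- MEFs stably re-expressing WT Tsc2, grown in DMEM + 10% FBS, were treated with compounds for 24 hrs at 37 degree Celsius, fixed, and stained with Alexa-488 phospho-rpS6 Ser235/236 antibody plus Hoechst; results given as % positive cells.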

[12] = Cytometry Cell-Based qHTS for Inhibitors of the mTORC1 Signaling Pathway in MEF cells (AID 2668);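 also: Tsc2-/- p53-/- mouse embryonic fibroblasts stably re-expressing wild-type Tsc2; percent cells positive for phospho-rpS6 Ser235/236 relative to propidium iodide stain; series mostly up to about 38 µM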
Outline: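 Pathway inhibition in WT Tsc2-rescued Tsc2-/-, p53-/- MEFs is measured as the Alexa-488 phospho-rpS6 to propidium iodide intensity ratio after 24 hrs of compound at 37 degree Celsius. PI-stained cell number gives viability.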

[13] = Validation screen for small molecules that induce DNA re-replication in MCF 10A normal breast cells (AID 463097); also: nearly all actives have a fitted effect of over 60% in size; also: potency is read from the fitted curve at half-maximal effect
Outline: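 DNA re-replication was detected as a rise in nuclei with elevated Hoechst fluorescence after a 48 hr compound exposure of MCF 10A cells at 37 C.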

[14] = qHTS Validation Assay to Find Inhibitors of Chronic Active B-Cell Receptor Signaling (AID 485345; active = well fitted curve in the direction sought with a large enough effect in the main read-out, with a control signal flat, not every such curve was filed as active)
Outline: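 Read-out: ratio of filter-corrected green (IkappaBalpha fusion) to red (native) luciferase signal in doxycycline-induced TMD8 cells after 4 h at 37C. Titration spanned 46 uM–3 nM; Data were normalised to basal cells and 10 uM MG-132 wells.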

[15] = target: ATP-dependent 6-phosphofructokinase (Trypanosoma brucei brucei) (UniProt O15648); test: qHTS Validation Assay to Find Inhibitors of T. brucei phosphofructokinase (AID 485368); also: potency is read from the fitted curve at half-maximal effect
Sequence of ATP-dependent 6-phosphofructokinase (Trypanosoma brucei brucei) (O15648 whole entry, looked up): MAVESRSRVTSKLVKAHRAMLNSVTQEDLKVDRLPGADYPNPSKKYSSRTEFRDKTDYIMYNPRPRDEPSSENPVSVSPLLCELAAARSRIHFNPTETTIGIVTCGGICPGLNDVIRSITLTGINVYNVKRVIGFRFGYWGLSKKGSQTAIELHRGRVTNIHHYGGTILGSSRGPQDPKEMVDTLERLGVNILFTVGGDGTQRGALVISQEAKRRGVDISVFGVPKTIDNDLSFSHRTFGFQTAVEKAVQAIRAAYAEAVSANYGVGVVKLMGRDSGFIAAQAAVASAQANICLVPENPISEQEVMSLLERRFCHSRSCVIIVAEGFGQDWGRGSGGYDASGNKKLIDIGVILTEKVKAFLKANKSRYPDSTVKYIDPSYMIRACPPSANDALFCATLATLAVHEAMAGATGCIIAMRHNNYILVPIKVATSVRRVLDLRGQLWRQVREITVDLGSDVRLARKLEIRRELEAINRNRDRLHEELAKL
Outline: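 qHTS format, up to 57 uM. PFK 1.25 nM; F6P 0.5 mM; ATP 0.1 mM; 5 mM MgCl2, 0.01% Tween20, 0.1% BSA; 0.1 M TEA pH 8.0; 45 min RT; ADP-Glo readout; no-enzyme control = full inhibition.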

[16] = target: Ferritin light chain (Equus caballus) (UniProt P02791); test: qHTS Validation Assay for Identification of Novel General Anesthetics (AID 2323); also: series mostly up to about 77 µM
Sequence of Ferritin light chain (Equus caballus) (P02791 2-175 limits assumed): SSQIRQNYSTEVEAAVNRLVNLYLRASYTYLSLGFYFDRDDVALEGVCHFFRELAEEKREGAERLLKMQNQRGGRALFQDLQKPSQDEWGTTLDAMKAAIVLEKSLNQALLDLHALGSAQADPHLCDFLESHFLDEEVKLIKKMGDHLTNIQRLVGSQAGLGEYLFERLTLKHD
Outline: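 Apoferritin from horse spleen (10 uM) was mixed with 1-aminoanthracene at 50% saturation in PBS, then compounds were added. After 10 min at room temperature, fluorescence was read (ex 380 nm, em 535 nm) and normalized to free-probe and complex controls.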

[17] = qHTS Assay for Modulators of Human Peripheral Myelin Protein 22 (PMP22) Expression/Activity (AID 1967; active = well fitted curve in the direction sought with a large enough effect in the signal ratio; the % refers to the signal ratio)
Outline: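 Quantitative HTS in a mouse Schwann cell line expressing dual click beetle luciferases: Pmp22 promoter (green) and control EF-alpha promoter (red). After 24h treatment, corrected green/red signal ratio gave %Activity relative to untreated cells.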

Compound | Potency [1] | Potency [2] | Potency [3] | Potency [4] | Potency [5] | Potency [6] | outcome [7] | outcome [8] | Potency [9] | outcome [10] | Potency [11] | Potency [12] | Potency [13] | outcome [14] | Potency [15] | Potency [16] | outcome [17]
NC[C@@H]1O[C@H](C23CC4CC(CC(C4)C2)C3)Cc2c1ccc(O)c2O | 2.82 µM (active) | inactive | inactive | inactive | inactive | inactive | inactive | inactive | 3.29 µM (active) |  |  |  |  |  |  |  | 
COC(=O)c1c(C)[nH]c(C)c1C(=O)c1ccccc1Cc1ccccc1 | 12.6 µM (active) | inactive |  | inactive | inactive | inactive | inactive | inactive | 11.7 µM (active) | inactive | inactive | inactive | inactive |  |  |  | 
Oc1ccc(C2CNCc3sccc32)cc1O (stereo not drawn) | 11.2 µM (active) | inactive |  |  | inactive | inactive | inactive | inactive |  | inactive | inactive | inactive | inactive | inactive |  |  | 
O=C(c1cc(O)c(O)c([N+](=O)[O-])c1)c1ccccc1F | inactive | inactive |  | inactive | inactive | inactive | inactive | inactive | inactive | inactive | inactive | inactive |  | inactive |  |  | 
N#C/C(=C\c1ccc(O)c(O)c1)C(=O)c1ccc(O)c(O)c1 | 12.6 µM (active) | 282 nM (active) | 8.91 µM (active) | inactive | 1.17 µM (active) |  | inactive | inactive |  | inactive | inactive |  | inactive | inactive | 675 nM (active) |  | 
O=C(Nc1cccc(C(=O)Nc2ccc(S(=O)(=O)O)c3cc(S(=O)(=O)O)cc(S(=O)(=O)O)c23)c1)Nc1cccc(C(=O)Nc2ccc(S(=O)(=O)O)c3cc(S(=O)(=O)O)cc(S(=O)(=O)O)c23)c1 | inactive |  | inactive |  | 8.26 µM (active) | 11.9 µM (active) | inactive | inactive | inactive | inactive | inactive | inactive | inactive | inactive | 37.9 nM (active) | inactive | 
CC[C@@H](C)[C@H]1O[C@]2(CC[C@@H]1C)C[C@@H]1C[C@@H](C/C=C(\C)[C@@H](O[C@H]3C[C@H](OC)[C@@H](O[C@H]4C[C@H](OC)[C@@H](O)[C@H](C)O4)[C@H](C)O3)[C@@H](C)/C=C/C=C3\CO[C@@H]4[C@H](O)C(C)=C[C@@H](C(=O)O1)[C@]34O)O2 | 1.12 µM (active) | inactive |  |  |  |  |  |  | 0.117 µM (active) |  |  |  |  |  |  |  | 
Fc1ccc(C(OCCCc2cnc[nH]2)c2ccc(F)cc2)cc1 | 2.51 µM (active) | inactive |  | inactive | inactive | inactive | inactive | inactive | 2.62 µM (active) | inactive | inactive | inactive | inactive |  |  |  | 
Oc1cc2c(cc1O)CN(C(=S)NCCc1ccc(Cl)cc1)CCC2 | 8.91 µM (active) | inactive |  | inactive | inactive | inactive | inactive | inactive |  | inactive | inactive |  | 3.55 µM (active) |  |  |  | 
O=C(Nc1ccccc1)c1cc([N+](=O)[O-])ccc1Cl | 10 µM (active) | inactive | inactive | inactive | inactive | inactive | inactive | inactive |  | inactive | inactive |  | inactive |  | inactive |  | 
N[C@@H](CC(=O)O)C(=O)O | inactive | inactive |  |  | inactive | inactive | inactive | inactive | inactive | inactive | inactive | inactive | inactive | inactive | inactive |  | 
O=Nc1ccc2oc(=O)ccc2c1 | 12.6 µM (active) | inactive |  |  | inactive | inactive | inactive | inactive | inactive |  |  |  |  |  | 19000 nM (active) |  | 
CN(C)c1ccc(/C=C2\C(=O)Nc3ccccc32)cc1 | 10 µM (active) | inactive |  |  | inactive | inactive | inactive | inactive |  | inactive |  |  |  |  |  |  | 
CC12C(=O)OC(=O)C1(C)C1CCC2O1 (stereo not drawn) | 3.98 µM (active) | inactive |  |  | inactive |  | inactive | inactive | 3.29 µM (active) |  |  |  |  |  |  | inactive | 
C[C@@H](NC(=O)/C(C#N)=C/c1ccc(O)c(O)c1)c1ccccc1 | 11.2 µM (active) | inactive |  | inactive | inactive | inactive | inactive | inactive |  | inactive | inactive |  |  |  |  |  | 
O=c1[nH]c2cc(C(F)(F)F)ccc2n1-c1cc(C(F)(F)F)ccc1O | 12.6 µM (active) | inactive |  | inactive | inactive | inactive | inactive | inactive |  | inactive | inactive | inactive | inactive |  | inactive |  | 
CN1[C@@H](CC(=O)c2ccccc2)CCC[C@H]1C[C@H](O)c1ccccc1 |  | inactive | inactive | inactive | inactive | inactive | inactive | inactive | inactive | inactive | inactive | inactive | inactive | inactive |  | inactive | inactive
